Compound activity deposited in PubChem BioAssay by National Center for Advancing Translational Sciences (NCATS).
Compounds with a hit are over-represented: about 11% of the library has one in this group of screens.
HttQ103 aggreg: inhibitors of mutant huntingtin aggregate formation in PC12 cells; PC12 HttQ103-GFP aggregates, Acumen cytometry, 40 h; Potency, µM (series often up to 46.1 µM), for the others: at the top dose activity change, negative = inhibition, usual class: inhibitors; 220,000 compounds, 1.1% hits; AID 1688; note: potency is the fitted concentration of half-maximal effect; % is set by controls: 0 for no effect and ±100 for the full control effect; nearly all actives have a fitted effect of over 60% in size
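Aggregate formation scored by laser-scanning cytometer (488 excitation, 500–530 emission) in lysed PC12 cells expressing Q103-GFP after 100 nM tebufenozide induction; library tested in dose series, with ATPLite reagent added in the multiplex.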
ALDH1A1 inh: ALDH1A1 (human) enzyme inhibition. P00352. Purified ALDH1A1, NADH fluorescence, propionaldehyde substrate. Potency, µM (titrated, usually from 75.3 µM), without a hit: at the highest dose activity, negative = inhibition, actives largely listed as inhibitors. 220,000 compounds, 7.3% hits; active = well fitted inhibition curve with a large enough effect, not every such curve was filed as active; inconclusive = small, poorly fitted or top-dose-only effect, or another doubt; inactive = no such curve, though single readings can be large or run the other way;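 note: potency is the fitted concentration of half-maximal effect; plate controls were no enzyme wells and a reference inhibitor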
Target sequence (P00352 whole entry, looked up): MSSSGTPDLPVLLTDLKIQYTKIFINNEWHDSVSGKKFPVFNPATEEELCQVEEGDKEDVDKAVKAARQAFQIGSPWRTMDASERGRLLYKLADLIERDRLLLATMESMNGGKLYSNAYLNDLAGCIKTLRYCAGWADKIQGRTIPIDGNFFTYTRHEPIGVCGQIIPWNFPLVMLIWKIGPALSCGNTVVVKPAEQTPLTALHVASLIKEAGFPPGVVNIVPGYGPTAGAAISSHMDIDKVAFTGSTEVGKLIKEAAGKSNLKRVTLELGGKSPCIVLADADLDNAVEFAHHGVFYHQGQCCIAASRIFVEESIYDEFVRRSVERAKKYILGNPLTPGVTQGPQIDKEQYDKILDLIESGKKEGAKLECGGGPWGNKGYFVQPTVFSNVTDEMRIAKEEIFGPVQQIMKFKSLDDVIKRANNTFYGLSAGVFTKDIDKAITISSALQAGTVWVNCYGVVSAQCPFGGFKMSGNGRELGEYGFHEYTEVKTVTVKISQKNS
RGS12 GoLoco inh: inhibitors of human Gai1-RGS12 GoLoco interaction (red fluorophore). P63096. Gai1:RGS12 GoLoco peptide FP, rhodamine, 10 min. Potency, µM (top dose mostly 61.6 µM), for inactives: top-dose activity, negative = inhibition, hits mostly inhibitors. 230,000 compounds, 0.44% hits; active = well fitted inhibition curve with a large enough effect, not every such curve was filed as active; inactive = no such curve, though single readings can be large or run the other way; note: potency is the fitted concentration of half-maximal effect; % is set by controls: 0 for no effect and ±100 for the full control effect; nearly all actives have a fitted effect of over 30% in size
HTT cytoprotect: Huntington cell model cytoprotection by ATP luminescence; PC12 HTT-Q103 induced, cytoprotection, ATP luminescence, 40 h; Potency, µM (highest dose often 56.4 µM), without a hit: cytoprotection (ATP increase), most hits filed as activators; 230,000 compounds, 0.14% hits; note: potency is the fitted concentration of half-maximal effect; % of control where 0% means no effect; nearly all actives have a fitted effect of over 45% in size
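Cells were plated at 1500 per well in phenol red-free DMEM with 5% equine and 5% calf serum. Tebufenozide (100 nM final) and compounds were added, then ATPlite reagent, and luminescence was read.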
PNC assembly inh: inhibitors of perinucleolar compartment assembly; PC3M PTB-GFP, PNC prevalence imaging, 16 h; hits give low values; 140,000 compounds, 3.1% hits; activity change (PNC), negative = inhibition, % at 10 µM; AID 2417;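 active = readout at or below -70, meaning at least 70% loss of cells showing the perinucleolar compartment, a nuclear body marking cancer cells; inconclusive = readout between -30 and a set limit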;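 note: plate controls were DMSO wells for no effect and camptothecin positive control wells for full effect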
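PC3M cells stably expressing PTB-GFP, 750–1000 cells/well, treated 16 h at 37 °C with compound (23 nl of library stock), in duplicate. After paraformaldehyde fixation and Hoechst stain, imaged at 20x; PNC prevalence scored by image analysis.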
HPGD block: HPGD (human) dehydrogenase inhibition; P15428; purified HPGD, NADH fluorescence kinetic, PGE2 substrate; Potency, µM, without a hit: top-dose activity change, negative = inhibition, actives largely listed as inhibitors; 150,000 compounds, 4.3% hits; AID 894; active = well fitted inhibition curve with a large enough effect, not every such curve was filed as active; inconclusive = small, poorly fitted or top-dose-only effect, or another doubt; inactive = no such curve, though single readings can be large or run the other way; note: potency is the fitted concentration of half-maximal effect; % is set by controls: 0 for no effect and ±100 for the full control effect
Target sequence (P15428 whole entry, looked up): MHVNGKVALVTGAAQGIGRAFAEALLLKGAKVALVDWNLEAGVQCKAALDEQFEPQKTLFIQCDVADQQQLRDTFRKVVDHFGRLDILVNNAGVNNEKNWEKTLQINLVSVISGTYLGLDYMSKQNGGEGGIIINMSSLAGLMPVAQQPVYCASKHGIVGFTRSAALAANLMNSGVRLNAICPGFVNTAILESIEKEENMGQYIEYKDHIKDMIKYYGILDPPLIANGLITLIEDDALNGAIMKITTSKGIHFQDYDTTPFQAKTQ
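NADH formation kinetics: reaction with 30 uM PGE2 and 1 mM NAD+ (final), 20 nM enzyme, Tris-HCl pH 8 with Tween 20, after 15 min compound preincubation at room temperature. Fluorescence change, last versus first of five reads.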
* hit, by the source's call; ? = inconclusive; . = not tested or not shown; [ ] = dose if it differs, or a comment. Unless noted, calls come from the whole dose curve; as a rule, active = well fitted curve in the direction sought with a large enough effect; inconclusive = small, poorly fitted or top-dose-only effect, or another doubt; inactive = no such curve, though single readings can be large; an effect the other way counts as inactive or inconclusive.

SMILES	HttQ103 aggreg	ALDH1A1 inh	RGS12 GoLoco inh	HTT cytoprotect	PNC assembly inh	HPGD block
CCOC(=O)c1ccc(NC(=O)CSC(=S)N2CCOCC2)cc1	6%	-1%	3%	-7%[10 µM]	.	.
CNc1ncnc2ccc(-c3ccc4c(c3)OCO4)cc12	.	-11%	4%	-4%	.	.
Cc1cc2c(c(SCC#N)n1)C(=O)OC2	-13%	-2%	12%	-21%[10 µM]	.	.
O=C(CCC1CCCCC1)Nc1ccccc1O	10%	?	7%	19%[0.074 µM]	5	20µM*
O=C(c1cnc(N2CCN(c3ccccn3)CC2)c2ccccc12)N1CCN(c2cccc(Cl)c2)CC1	7.9µM*	?	4%	-71%	.	.
CCN=C1SC(C(=O)Nc2ccccc2)CC(=O)N1CC (stereo not given)	2%	?	-16%	2%	-85*	-11%
CN1c2ccsc2/C(=N/NC(=O)c2c(F)cccc2F)CS1(=O)=O	-10%	?	9%	-2%	0	?
C/C(Cn1cnc([N+](=O)[O-])n1)=N\NC(=O)c1ccc(F)cc1	3%	?	8%	8%[10 µM]	14	1%
O=C(/C=C/c1ccc(Br)o1)NCc1ccccc1	0%	6.3µM*	-2%	-25%	.	.
O=C(NCc1n[nH]c(=S)n1-c1cccc(C(F)(F)F)c1)c1ccc(S(=O)(=O)N2CCCC2)cc1	0%	?	7%	-20%	.	.
Cc1cc(C(=O)Nc2ccc(N3CCCC3)c(Cl)c2)ccc1[N+](=O)[O-]	-21%	20µM*	-11%	-2%[10 µM]	5	-11%
O=S(=O)(NC(=S)NC1CCCCC1)c1ccc(Br)cc1	11%	25µM*	3%	.	.	.
Cc1c(CCC(=O)O)c(=O)oc2cc3occ(-c4ccc(F)cc4)c3cc12	11%	-3%	8%	-26%[0.074 µM]	?	-17%
Cc1nc2ccc(NC(=O)Nc3ccnc4cccnc34)cc2o1	.	?	17%	-17%	.	-1%
Cc1cccc(Nc2n[nH]c(C)c2[N+](=O)[O-])c1	2%	0%	2%	-21%[10 µM]	0	11µM*
O=C(c1cc2nc(-c3ccco3)cc(C(F)(F)F)n2n1)N1CCCc2ccccc21	-13%	18µM*	30%	-12%[10 µM]	?	?
Cc1noc(C)c1C(=O)N1CCC2(CCCN(Cc3nccs3)C2)CC1	.	-1%	-4%	-20%	.	-6%
CC(C)N(C(=O)CSc1nc2ccccc2n1Cc1ccc(F)cc1)C(C)C	-19%	25µM*	2%	-15%[10 µM]	?	-12%
Cc1ccc(-c2nn(C)c(=O)c3ccccc23)cc1CO	2%	11%	-5%	17%[10 µM]	2	32µM*
CCOC(=O)c1c(NC(=O)CSc2nnc(-c3ccccc3C)n2C)sc(C(C)=O)c1C	-16%	25µM*	25%	-9%	13	?
Cc1ccc(C2C(/C=C3/SC(=S)NC3=O)=C(c3cccs3)Oc3ccccc32)cc1 (stereo not given)	?	-2%	9%	3%[10 µM]	-26	-16%
Cc1cccc(-n2nnnc2SCC(=O)Nc2cccc(S(N)(=O)=O)c2)c1	9%[9.22 µM]	7.9µM*	-16%	11%[10 µM]	.	.
Cc1[nH]c2ccccc2c1SCc1n[nH]c(=S)n1C	7%[9.22 µM]	.	2%	5%[10 µM]	.	.
O=C(c1ccco1)N1CCN(C(c2cccs2)c2nnnn2C2CCCCC2)CC1 (stereo not given)	17%	18µM*	-2%	-23%[10 µM]	0	3%
Cc1cccc(OCC(=O)Nc2ccccc2C(F)(F)F)c1	-16%	-4%	2%	1%[10 µM]	13	18µM*
SMILES	HttQ103 aggreg	ALDH1A1 inh	RGS12 GoLoco inh	HTT cytoprotect	PNC assembly inh	HPGD block
O=C(NC1CCCC1)C(c1cccnc1)N(C(=O)c1csnn1)C1CCCC1 (stereo not given)	2%	?	4%	27%[1.9 µM]	6	5%
COc1ccc(C(=O)N2CCC3(CCCN(Cc4ccccc4)C3)CC2)cc1	.	-5%	12%	29%	.	-8%
CCc1ccc(/C=N/NC(=O)c2cc(-c3ccncc3)nc3ccccc23)s1	?	18%	20%	-43%[10 µM]	-110*	-26%
CC(=O)NC1C(OC2OC(CC(O)C3OC([N+]4=CCC(=O)NC4=O)C(O)C3O)C(O)C(O)C2NC(=O)/C=C/CCCCCCCCC(C)C)OC(CO)C(O)C1O (stereo not given)	.	-6%	-2%	-169%	.	.
Cc1ccc(C)c(NC(=O)c2ccccc2Sc2ccc([N+](=O)[O-])cc2Cl)c1	-10%	10%	-3%	?	79	-3%
O=C(O)c1ccc2c3c(cccc13)C(=O)N(c1ccccc1)C2=O	8%	?	11%	20%	.	.
CCCCC(=O)Nc1ccc(Br)cc1C(=O)O	-19%	6%	11%	-9%	-5	-19%
CCO[C@H]1OC(C(=O)N2CCCCCCC2)=C[C@@H](C)[C@@H]1CCCO	14%[9.22 µM]	-3%	-9%	11%[10 µM]	.	.
Cc1nn(C)c(Oc2ccccc2)c1CCNC(=O)CCl	10%[9.22 µM]	22µM*	-4%	21%[10 µM]	.	.
CCn1c2ccccc2c2cc(/C=N/n3cnnc3)ccc21	7%	?	6%	-12%[10 µM]	29	?
O=C(CNCc1ccco1)Nc1ccc(N2CCCCCC2)cc1	18%	35µM*	-18%	2%	.	.
C=CC(=O)N1C(=O)c2ccccc2S1(=O)=O	.	-8%	-4%	?	.	-10%
O=C(Nc1ccc(S(=O)(=O)NC2CCCCC2)cc1)c1ccco1	-20%	0%	3%	8%[10 µM]	-100*	13µM*
C(=C\c1nnc2c3ccccc3ncn12)/c1ccccc1	-1%	?	-1%	.	-97*	-30%
Brc1cccc(OCCCN2CCCCCC2)c1	7%	13µM*	2%	.	.	.
COc1cc(NS(=O)(=O)c2ccc(NC(C)=O)cc2)nc(OC)n1	?	?	-2%	10%	10	2%
O=C(Nc1nnc(Cc2ccccc2)s1)c1ccco1	-3%	-8%	4%	-7%	-25	-12%
O=S(=O)(Nc1cccc(S(=O)(=O)N2CCOCC2)c1)c1ccc2c(c1)OCCO2	4%	25µM*	8%	-35%	.	.
Cc1cccc(C(=O)O/N=C2/CC3CCC2(C)C3(C)C)c1 (stereo not given)	-6%	-5%	-1%	15%[10 µM]	-9	-16%
COc1ccc(-c2nc(-c3ccccc3OC)no2)cc1OC	-8%	?	7%	-41%	12	?
CC(C)OC(=O)/C(=C/c1cccnc1)NC(=O)c1ccccc1	1%	11%	6%	-4%[10 µM]	-92*	4%
Cn1c(=O)n(C)c2cc([N+](=O)[O-])c(N3CCN(S(=O)(=O)c4ccc(C(C)(C)C)cc4)CC3)cc21	13µM*	-7%	-1%	16%[10 µM]	-5	-11%
